These results are taken from paper PMC7862700, “An all-to-all approach to the identification of sequence-specific readers for epigenetic DNA modifications on cytosine”.

What all share (experiment): DAPPL (digital affinity profiling via proximity ligation, sequencing); 10 mM Tris-HCl pH 7.5, 50 mM NaCl, 1 mM DTT, 4% glycerol, room temperature, 30 min; GST-TFs on glutathione beads, 16-mer random dsDNA library, 0.1% formaldehyde crosslink after washing; high values mean tight binding
For test [1], the target named is T1, FEV (Homo sapiens, UniProt Q99581 1-238).
T1 sequence: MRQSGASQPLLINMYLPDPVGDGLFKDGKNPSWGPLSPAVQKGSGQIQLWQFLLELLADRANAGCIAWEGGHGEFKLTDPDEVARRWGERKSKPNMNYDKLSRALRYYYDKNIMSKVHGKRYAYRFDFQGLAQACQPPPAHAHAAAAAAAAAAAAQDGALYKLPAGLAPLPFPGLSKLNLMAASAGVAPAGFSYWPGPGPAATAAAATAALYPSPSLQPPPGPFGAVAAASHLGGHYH
As to conditions: protein: recombinant; tags: N-terminal GST; dsDNA, one strand shown. In short, it runs like this:
(§1)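 A tag-only sample was pooled with DNA-barcoded human transcription factors that had been expressed in yeast as GST fusions and captured on glutathione beads. The pools were incubated for 30 min at room temperature with 200 nmole of a random double-stranded 16-mer DNA library in Tris/NaCl/DTT/glycerol buffer, then washed, crosslinked with 0.1% formaldehyde, proximity-ligated (BsaI/T4 ligase, 1 h, 37 °C), PCR-amplified and sequenced on an Illumina NextSeq500. Binding signal is each hexamer's read frequency for a factor divided by its frequency for the tag-only sample.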

Test [2] concerns the target ETV5 (Homo sapiens, UniProt P41161 1-510). The settings on record: protein: recombinant; tags: N-terminal GST; dsDNA, one strand shown. In short, it runs like this: as §1
Test [3] has as its target HSF1 (Homo sapiens, UniProt Q00613 1-529). As to conditions: protein: recombinant; tags: N-terminal GST; chain copies: 3; dsDNA, one strand shown. The procedure, abridged:
as §1

For test [4], the target named is T2, SPIC (Homo sapiens, UniProt Q8N5J4 1-248).
T2 sequence: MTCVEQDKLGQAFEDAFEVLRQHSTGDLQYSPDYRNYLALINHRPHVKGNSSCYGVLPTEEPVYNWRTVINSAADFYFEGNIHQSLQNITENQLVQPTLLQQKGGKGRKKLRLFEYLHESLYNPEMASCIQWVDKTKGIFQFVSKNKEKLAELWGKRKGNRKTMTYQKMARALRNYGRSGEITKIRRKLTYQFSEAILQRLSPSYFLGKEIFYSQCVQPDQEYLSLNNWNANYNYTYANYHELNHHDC
As to conditions: protein: recombinant; tags: N-terminal GST; dsDNA, one strand shown. The procedure, abridged:
as §1

Test [5] has as its target ELF4 (Homo sapiens, UniProt Q99607 1-663). As to conditions: protein: recombinant; tags: N-terminal GST; dsDNA, one strand shown. In short, it runs like this:
as §1

Test [6] deals with T3, ELK4 (Homo sapiens, UniProt P28324-2 1-405).
T3 sequence: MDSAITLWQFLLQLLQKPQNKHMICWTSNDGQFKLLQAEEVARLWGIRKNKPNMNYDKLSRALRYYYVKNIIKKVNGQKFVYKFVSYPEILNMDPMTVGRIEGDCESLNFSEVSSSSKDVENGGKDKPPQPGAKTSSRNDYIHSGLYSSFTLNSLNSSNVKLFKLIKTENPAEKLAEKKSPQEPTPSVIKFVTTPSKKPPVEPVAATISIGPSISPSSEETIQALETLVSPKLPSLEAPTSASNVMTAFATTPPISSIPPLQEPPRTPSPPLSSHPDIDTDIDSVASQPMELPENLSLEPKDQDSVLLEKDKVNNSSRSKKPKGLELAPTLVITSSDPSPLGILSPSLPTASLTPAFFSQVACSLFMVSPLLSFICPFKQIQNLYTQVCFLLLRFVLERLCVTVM
As to conditions: protein: recombinant; tags: N-terminal GST; dsDNA, one strand shown. In short, it runs like this: as §1

The target of test [7] is T4, ETV2 (Homo sapiens, UniProt O00321 1-342).
T4 sequence: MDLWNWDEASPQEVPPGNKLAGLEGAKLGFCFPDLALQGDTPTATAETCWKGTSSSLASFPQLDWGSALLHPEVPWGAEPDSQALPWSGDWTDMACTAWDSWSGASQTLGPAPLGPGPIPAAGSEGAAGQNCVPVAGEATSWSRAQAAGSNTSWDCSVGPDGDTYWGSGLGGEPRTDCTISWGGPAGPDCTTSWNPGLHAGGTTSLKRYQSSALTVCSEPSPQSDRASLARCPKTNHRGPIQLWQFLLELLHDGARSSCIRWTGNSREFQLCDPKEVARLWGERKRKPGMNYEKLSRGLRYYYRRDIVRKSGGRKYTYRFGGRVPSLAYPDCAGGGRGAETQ
The settings on record: protein: recombinant; tags: N-terminal GST; dsDNA, one strand shown. The procedure, abridged:
as §1

Test [8] addresses T5, ELF3 (Homo sapiens, UniProt P78545 1-371).
T5 sequence: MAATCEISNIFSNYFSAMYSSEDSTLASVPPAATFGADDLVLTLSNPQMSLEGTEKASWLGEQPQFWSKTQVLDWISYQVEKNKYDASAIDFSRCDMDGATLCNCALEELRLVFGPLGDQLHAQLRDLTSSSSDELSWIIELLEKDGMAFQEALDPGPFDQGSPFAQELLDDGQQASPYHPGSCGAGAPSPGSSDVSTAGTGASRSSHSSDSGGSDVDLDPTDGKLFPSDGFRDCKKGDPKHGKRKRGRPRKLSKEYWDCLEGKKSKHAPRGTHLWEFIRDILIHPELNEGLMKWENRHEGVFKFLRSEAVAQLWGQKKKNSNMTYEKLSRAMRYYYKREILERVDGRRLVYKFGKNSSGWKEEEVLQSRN
As to conditions: protein: recombinant; tags: N-terminal GST; dsDNA, one strand shown. The procedure, abridged:
as §1

Test [9] addresses CRX (Homo sapiens, UniProt O43186 1-299). As to conditions: protein: recombinant; tags: N-terminal GST; dsDNA, one strand shown. In short, it runs like this:
as §1

The target in test [10] is ETV1 (Homo sapiens, UniProt P50549 1-477). The settings on record: protein: recombinant; tags: N-terminal GST; dsDNA, one strand shown. In short, it runs like this: as §1
ETV1, sequence (P50549 whole entry): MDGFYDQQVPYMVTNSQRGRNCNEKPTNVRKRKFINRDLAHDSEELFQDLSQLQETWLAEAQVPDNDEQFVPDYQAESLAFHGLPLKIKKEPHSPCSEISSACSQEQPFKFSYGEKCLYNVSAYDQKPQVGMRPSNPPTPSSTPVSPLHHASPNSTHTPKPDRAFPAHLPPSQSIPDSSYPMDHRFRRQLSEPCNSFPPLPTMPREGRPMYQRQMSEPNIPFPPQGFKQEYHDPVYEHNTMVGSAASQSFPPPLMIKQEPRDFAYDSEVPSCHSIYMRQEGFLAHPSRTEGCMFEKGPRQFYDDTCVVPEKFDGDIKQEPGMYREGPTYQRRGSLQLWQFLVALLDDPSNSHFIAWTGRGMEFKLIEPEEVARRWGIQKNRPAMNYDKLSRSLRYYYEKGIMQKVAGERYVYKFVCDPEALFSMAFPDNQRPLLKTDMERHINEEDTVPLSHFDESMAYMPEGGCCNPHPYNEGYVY
For test [11], the target named is T6, ERF (Homo sapiens, UniProt P50548 1-548).
T6 sequence: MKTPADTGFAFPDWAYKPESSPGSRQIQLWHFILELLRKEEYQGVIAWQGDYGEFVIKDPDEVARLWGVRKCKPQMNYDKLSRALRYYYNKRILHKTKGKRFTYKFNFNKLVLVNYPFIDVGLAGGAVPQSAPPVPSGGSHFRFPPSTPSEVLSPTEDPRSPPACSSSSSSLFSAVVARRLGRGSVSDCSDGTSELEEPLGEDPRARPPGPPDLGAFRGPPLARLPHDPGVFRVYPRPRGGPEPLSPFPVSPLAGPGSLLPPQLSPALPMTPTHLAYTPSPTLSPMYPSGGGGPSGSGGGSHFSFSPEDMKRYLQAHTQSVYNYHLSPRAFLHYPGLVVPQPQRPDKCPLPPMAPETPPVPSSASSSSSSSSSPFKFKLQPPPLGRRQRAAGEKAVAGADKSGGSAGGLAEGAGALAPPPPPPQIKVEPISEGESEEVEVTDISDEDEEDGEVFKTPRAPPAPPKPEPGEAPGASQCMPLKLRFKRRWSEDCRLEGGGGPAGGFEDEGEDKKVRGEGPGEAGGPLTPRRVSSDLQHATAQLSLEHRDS
The settings on record: protein: recombinant; tags: N-terminal GST; dsDNA, one strand shown. In short, it runs like this: as §1

Test [12] deals with T7, ETV3L (Homo sapiens, UniProt Q6ZN32 1-361).
T7 sequence: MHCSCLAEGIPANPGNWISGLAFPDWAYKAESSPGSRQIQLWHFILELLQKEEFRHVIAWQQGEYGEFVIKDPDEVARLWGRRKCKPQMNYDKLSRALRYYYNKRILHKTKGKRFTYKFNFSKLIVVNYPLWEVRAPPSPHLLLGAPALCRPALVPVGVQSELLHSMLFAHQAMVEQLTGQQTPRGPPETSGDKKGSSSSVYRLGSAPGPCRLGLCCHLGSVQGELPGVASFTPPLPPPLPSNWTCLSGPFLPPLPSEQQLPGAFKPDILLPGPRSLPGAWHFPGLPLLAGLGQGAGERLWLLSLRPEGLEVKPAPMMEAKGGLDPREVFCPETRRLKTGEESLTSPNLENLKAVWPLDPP
The settings on record: protein: recombinant; tags: N-terminal GST; dsDNA, one strand shown. In short, it runs like this:
as §1

Test [13] concerns the target T8, ETS2 (Homo sapiens, UniProt P15036 1-469).
T8 sequence: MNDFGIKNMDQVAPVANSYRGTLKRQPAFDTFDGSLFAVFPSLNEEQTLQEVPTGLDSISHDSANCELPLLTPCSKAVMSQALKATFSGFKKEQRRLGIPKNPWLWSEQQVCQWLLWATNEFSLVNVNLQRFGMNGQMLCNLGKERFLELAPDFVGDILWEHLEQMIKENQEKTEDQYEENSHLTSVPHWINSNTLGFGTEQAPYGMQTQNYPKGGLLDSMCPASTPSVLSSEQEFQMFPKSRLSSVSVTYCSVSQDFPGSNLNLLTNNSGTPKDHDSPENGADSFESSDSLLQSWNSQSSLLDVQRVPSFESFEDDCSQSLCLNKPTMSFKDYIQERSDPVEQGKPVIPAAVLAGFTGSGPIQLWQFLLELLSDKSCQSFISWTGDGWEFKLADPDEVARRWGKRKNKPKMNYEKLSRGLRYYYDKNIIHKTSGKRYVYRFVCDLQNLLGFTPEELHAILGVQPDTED
As to conditions: protein: recombinant; tags: N-terminal GST; dsDNA, one strand shown. The procedure, abridged: as §1

Test [14] concerns the target T9, SPDEF (Homo sapiens, UniProt O95238 1-335).
T9 sequence: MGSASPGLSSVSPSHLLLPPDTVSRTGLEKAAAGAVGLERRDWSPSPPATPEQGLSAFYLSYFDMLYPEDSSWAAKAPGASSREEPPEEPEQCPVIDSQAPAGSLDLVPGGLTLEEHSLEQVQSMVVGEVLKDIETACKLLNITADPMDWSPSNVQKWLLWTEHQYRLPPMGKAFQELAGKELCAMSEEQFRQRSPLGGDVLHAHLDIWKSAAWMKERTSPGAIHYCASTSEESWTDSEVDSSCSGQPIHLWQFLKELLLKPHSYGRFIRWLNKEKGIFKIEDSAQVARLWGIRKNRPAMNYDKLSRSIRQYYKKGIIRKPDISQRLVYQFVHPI
The settings on record: protein: recombinant; tags: N-terminal GST; dsDNA, one strand shown. The procedure, abridged: as §1

Test [15] concerns the target T10, ETV7 (Homo sapiens, UniProt Q9Y603 1-341).
T10 sequence: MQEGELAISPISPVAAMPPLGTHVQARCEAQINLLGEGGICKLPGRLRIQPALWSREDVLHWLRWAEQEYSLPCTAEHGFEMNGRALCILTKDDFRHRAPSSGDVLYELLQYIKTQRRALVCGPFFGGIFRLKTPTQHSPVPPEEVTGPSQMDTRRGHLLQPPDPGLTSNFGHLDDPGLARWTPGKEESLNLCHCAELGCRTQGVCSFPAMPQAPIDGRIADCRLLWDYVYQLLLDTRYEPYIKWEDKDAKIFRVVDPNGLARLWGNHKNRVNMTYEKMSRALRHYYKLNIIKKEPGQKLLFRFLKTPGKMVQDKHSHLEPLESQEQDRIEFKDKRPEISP
The settings on record: protein: recombinant; tags: N-terminal GST; dsDNA, one strand shown. The procedure, abridged: as §1

Test [16] addresses T11, ELF5 (Homo sapiens, UniProt Q9UKW6-2 1-255).
T11 sequence: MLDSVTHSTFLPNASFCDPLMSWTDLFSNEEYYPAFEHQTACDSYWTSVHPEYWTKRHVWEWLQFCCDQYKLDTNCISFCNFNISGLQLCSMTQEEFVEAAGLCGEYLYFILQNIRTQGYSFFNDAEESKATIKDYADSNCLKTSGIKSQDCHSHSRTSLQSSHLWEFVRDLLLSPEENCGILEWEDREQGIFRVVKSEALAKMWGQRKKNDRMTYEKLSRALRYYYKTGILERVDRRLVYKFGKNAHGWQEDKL
The settings on record: protein: recombinant; tags: N-terminal GST; dsDNA, one strand shown. The procedure, abridged:
as §1

The target of test [17] is T12, ETV3 (Homo sapiens, UniProt P41162-2 1-143).
T12 sequence: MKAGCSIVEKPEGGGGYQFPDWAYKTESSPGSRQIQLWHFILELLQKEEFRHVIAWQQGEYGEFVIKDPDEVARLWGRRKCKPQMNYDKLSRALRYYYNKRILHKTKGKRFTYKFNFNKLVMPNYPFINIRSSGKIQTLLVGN
The settings on record: protein: recombinant; tags: N-terminal GST; dsDNA, one strand shown. In short, it runs like this:
as §1

Test [18] deals with ETV6 (Homo sapiens, UniProt P41212 1-452). The settings on record: protein: recombinant; tags: N-terminal GST; dsDNA, one strand shown. In short, it runs like this:
as §1

ETV5, sequence (P41161 whole entry): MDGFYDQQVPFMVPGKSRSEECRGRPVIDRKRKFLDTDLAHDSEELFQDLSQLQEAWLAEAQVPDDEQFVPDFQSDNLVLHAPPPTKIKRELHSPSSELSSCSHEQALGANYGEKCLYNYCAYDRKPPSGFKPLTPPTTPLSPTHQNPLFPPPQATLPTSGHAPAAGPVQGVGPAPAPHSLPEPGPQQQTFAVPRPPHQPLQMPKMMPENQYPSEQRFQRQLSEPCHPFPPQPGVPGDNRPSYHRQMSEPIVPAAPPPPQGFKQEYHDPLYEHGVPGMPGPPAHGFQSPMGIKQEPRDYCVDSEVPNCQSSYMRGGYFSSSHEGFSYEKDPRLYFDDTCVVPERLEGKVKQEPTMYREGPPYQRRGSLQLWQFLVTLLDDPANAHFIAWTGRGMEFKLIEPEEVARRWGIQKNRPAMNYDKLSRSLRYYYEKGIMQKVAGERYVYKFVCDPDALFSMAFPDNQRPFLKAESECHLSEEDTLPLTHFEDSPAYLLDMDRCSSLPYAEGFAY
CRX, sequence (O43186 whole entry): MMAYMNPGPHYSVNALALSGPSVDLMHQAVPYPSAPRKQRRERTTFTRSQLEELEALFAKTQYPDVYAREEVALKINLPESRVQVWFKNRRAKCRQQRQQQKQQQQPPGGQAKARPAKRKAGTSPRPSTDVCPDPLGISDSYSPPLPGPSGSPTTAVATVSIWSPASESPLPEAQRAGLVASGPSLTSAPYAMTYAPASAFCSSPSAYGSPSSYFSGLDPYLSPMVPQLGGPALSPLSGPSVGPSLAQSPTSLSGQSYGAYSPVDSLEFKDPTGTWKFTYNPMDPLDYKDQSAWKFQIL
ETV6, sequence (P41212 whole entry): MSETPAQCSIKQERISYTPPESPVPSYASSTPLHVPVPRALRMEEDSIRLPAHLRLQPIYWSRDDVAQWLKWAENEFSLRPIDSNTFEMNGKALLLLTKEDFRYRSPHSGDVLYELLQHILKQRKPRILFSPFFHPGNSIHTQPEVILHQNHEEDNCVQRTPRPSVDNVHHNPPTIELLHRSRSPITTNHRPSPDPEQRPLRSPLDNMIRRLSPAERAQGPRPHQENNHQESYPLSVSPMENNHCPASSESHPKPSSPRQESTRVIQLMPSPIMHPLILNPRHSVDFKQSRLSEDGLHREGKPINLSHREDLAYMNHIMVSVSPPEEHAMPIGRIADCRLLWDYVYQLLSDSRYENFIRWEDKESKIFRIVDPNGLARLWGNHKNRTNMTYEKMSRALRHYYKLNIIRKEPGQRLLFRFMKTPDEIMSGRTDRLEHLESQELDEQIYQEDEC
ELF4, sequence (Q99607 whole entry): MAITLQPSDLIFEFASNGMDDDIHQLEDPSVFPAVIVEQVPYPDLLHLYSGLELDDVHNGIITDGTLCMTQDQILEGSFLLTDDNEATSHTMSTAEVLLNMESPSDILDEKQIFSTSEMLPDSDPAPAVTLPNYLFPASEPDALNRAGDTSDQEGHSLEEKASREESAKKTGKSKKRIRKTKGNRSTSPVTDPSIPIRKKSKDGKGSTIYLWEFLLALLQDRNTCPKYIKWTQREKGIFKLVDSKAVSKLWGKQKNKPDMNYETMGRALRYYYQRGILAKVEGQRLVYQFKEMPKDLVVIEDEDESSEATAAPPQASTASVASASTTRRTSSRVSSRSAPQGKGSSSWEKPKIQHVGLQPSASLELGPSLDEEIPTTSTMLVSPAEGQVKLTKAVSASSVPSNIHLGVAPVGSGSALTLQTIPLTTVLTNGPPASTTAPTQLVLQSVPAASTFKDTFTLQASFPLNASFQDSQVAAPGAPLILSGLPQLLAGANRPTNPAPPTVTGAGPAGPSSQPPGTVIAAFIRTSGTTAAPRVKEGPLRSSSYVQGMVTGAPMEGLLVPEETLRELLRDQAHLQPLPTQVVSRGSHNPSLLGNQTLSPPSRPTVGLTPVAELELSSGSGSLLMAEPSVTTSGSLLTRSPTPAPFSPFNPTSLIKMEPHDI
HSF1, sequence (Q00613 whole entry): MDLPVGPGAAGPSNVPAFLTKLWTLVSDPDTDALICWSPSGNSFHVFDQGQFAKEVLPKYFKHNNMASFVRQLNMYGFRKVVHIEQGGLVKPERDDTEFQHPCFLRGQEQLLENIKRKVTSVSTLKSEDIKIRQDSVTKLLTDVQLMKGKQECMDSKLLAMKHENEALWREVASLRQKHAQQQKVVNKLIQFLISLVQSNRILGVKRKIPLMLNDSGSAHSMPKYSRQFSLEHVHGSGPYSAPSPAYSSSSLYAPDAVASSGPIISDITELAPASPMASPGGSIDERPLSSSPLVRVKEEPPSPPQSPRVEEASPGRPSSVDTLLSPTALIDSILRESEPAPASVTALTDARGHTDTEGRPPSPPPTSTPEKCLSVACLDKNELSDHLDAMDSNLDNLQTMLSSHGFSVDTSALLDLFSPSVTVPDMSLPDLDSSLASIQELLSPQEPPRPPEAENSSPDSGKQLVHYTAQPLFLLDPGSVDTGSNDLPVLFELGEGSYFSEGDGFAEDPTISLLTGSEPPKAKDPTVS

In the case of TAAATT, the binding signal in test [1] is 1.25 fold enrichment (6-mer frequency, TF over GST control); in test [2], 1.26 fold enrichment (6-mer frequency, TF over GST control); in test [3], 1.51 fold enrichment (6-mer frequency, TF over GST control); in test [4], 1.25 fold enrichment (6-mer frequency, TF over GST control); in test [5] it was 1.17 fold enrichment (6-mer frequency, TF over GST control); in test [6] it was 1.31 fold enrichment (6-mer frequency, TF over GST control). The binding signal was 1.34 fold enrichment (6-mer frequency, TF over GST control) in [7]; 1.32 fold enrichment (6-mer frequency, TF over GST control) in test [8]; 1.76 fold enrichment (6-mer frequency, TF over GST control) in test [9]; 1.17 fold enrichment (6-mer frequency, TF over GST control) in test [10]; 1.3 fold enrichment (6-mer frequency, TF over GST control) in test [11]; 1.32 fold enrichment (6-mer frequency, TF over GST control) in test [12]. In addition, the binding signal in [13] is 1.17 fold enrichment (6-mer frequency, TF over GST control); in test [14], 1.21 fold enrichment (6-mer frequency, TF over GST control); in test [15], 1.27 fold enrichment (6-mer frequency, TF over GST control); in [16], 1.19 fold enrichment (6-mer frequency, TF over GST control); in test [17], 1.21 fold enrichment (6-mer frequency, TF over GST control); in test [18], 1.28 fold enrichment (6-mer frequency, TF over GST control).
